From PubChem BioAssay
HepG2 viability = kills HepG2 cells in TGF-b inhibitor counter-screen | HepG2 CAGA-GFP viability, ATP luminescence, 18 h | Potency, µM (doses to about 46.1 µM), inactives show top-dose activity change, negative = cytotoxicity, actives largely listed as cytotoxic | hit rate 0.76% among 410,000 | AID 588856
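CellTiter-Glo luminescence gave cytotoxicity after 18 hours at 37 degrees C. The cells were HepG2 CAGA-GFP in 1% FBS DMEM, stimulated with 500 pg/mL TGF-beta after compound addition. %Activity was normalised to no-cell wells (complete cell-killing) and DMSO (no toxicity), and curves were fitted and classified.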
TGFb SMAD3 inh = inhibitors of TGF-b signaling; Potency, µM (doses to about 46.1 µM), inactives show at the top dose activity, negative = inhibition, hits mostly inhibitors; hit rate 1.2% among 410,000; HepG2 CAGA-GFP TGF-b/SMAD3 reporter, GFP fluorescence, 18 h; TGF-beta stimulated, 500 pg/mL final; note: % is set by controls: 0 for no effect and ±100 for the full control effect; nearly all actives have a fitted effect of over 65% in size
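Inhibition was scored as loss of TGF-beta-induced (500 pg/mL final, 18 hours, 37 degrees C) GFP in HEPG2 cells carrying a CAGA-GFP reporter, in DMEM with 1% FBS. Well GFP was summed per cell; Activity was normalised to unstimulated and stimulated DMSO wells, then concentration-response fitting.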
ATXN2 expr inh = ATXN2 expression inhibition | HEK-293 ATXN2-luciferase reporter, luminescence, 24 h | Potency, µM (doses to about 57 µM), for inactives: top-dose activity change, negative = inhibition, most hits filed as inhibitors | hit rate 0.72% among 360,000 | AID 1745845; note: % is set by controls: 0 for no effect and ±100 for the full control effect; nearly all actives have a fitted effect of over 55% in size
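qHTS (up to 57 uM final) was run with 24 h compound exposure of reporter cells at 37 °C. Each well was multiplexed: SteadyGlo luminescence measured ATXN2-luciferase expression after a fluorogenic Gly-Phe-AFC viability readout (25 uM final).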
KB-V1 MDR tox = kills drug-selected multidrug resistant KB-V1 cells; hit rate 3.4% among 400,000; KB-V1 MDR cells viability, CellTiter-Glo, 72 h; Potency, µM (highest dose often 46.1 µM), most hits filed as cytotoxic; note: % is set by controls: 0 for no effect and ±100 for the full control effect; nearly all actives have a fitted effect of over 60% in size
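Cytotoxicity toward P-gp-expressing KB-V1 cells was determined as loss of CellTiter-Glo luminescence after 72 h at 37 degrees C. Compounds were tested in quantitative HTS format across a concentration range, with curves fitted to normalized data.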
S2 tox = viability counter-screen for ATXN expression inhibitors; S2 cells (HEK-293 line with an ATXN2-luciferase reporter) viability, CellTiter-Fluor protease fluorescence, 24 h; Potency, µM (doses to about 56.7 µM), actives largely listed as cytotoxic; hit rate 0.49% among 400,000; note: nearly all actives have a fitted effect of over 40% in size
KB-3-1 cytotox = kills parental KB-3-1 adenocarcinoma cells | Potency, µM (top dose mostly 46.1 µM), usual class: cytotoxic | KB-3-1 viability, CellTiter-Glo ATP luminescence, 72 h | AID 1347075 | hit rate 1.4% among 400,000; note: % is set by controls: 0 for no effect and ±100 for the full control effect; nearly all actives have a fitted effect of over 60% in size
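Cytotoxicity measured as CellTiter-Glo luminescence after 72 h at 37 C. Compound titrations were pinned onto drug-naive KB-3-1 parental adenocarcinoma cells grown in DMEM with 10% FBS, and normalized data fitted to concentration-response curves.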
An asterisk follows results filed as active; ! = repeats disagree. Most compounds without a hit are left out; they make up all but 5.9% or so of the library. Calls come from the whole dose curve; as a rule, active = well fitted curve in the direction sought with a large enough effect; inconclusive = small, poorly fitted or top-dose-only effect, or another doubt; inactive = no such curve, though single readings can be large; an effect the other way counts as inactive or inconclusive. Potency is the fitted concentration of half-maximal effect.

What do the screens show for `CC(=O)c1cccc(NC(=O)C2CCN(S(=O)(=O)c3ccc4c(c3)oc(=O)n4C)CC2)c1`?
HepG2 viability: -33%; TGFb SMAD3 inh: -10%; ATXN2 expr inh: -5%; KB-V1 MDR tox: inconclusive; S2 tox: inactive; KB-3-1 cytotox: inactive

What do the screens show for `CCOC(=O)[C@]12Cc3cc(OC)ccc3[C@H]1N(C1CCCCC1)C(=O)c1cc(OC)ccc12`?
ATXN2 expr inh: 20µM*; KB-V1 MDR tox: inconclusive; S2 tox: 13µM*; KB-3-1 cytotox: 16µM*

Results for CC(Oc1ccccc1)C(=O)Nc1ccc(C(=O)OCc2cc(=O)n3nc(C4CC4)sc3n2)cc1 (stereo unspecified) ?
HepG2 viability: -25%; TGFb SMAD3 inh: -4%; ATXN2 expr inh: -40%; KB-V1 MDR tox: inconclusive; S2 tox: inconclusive; KB-3-1 cytotox: inactive

How did CCOC(=O)Cn1cc([N+](=O)[O-])nc1[N+](=O)[O-] do in these assays?
HepG2 viability: 11µM*; TGFb SMAD3 inh: inconclusive; ATXN2 expr inh: 8%; KB-V1 MDR tox: inactive; S2 tox: inactive; KB-3-1 cytotox: inactive

What do the screens show for `C=C1C(=O)O[C@@H]2C[C@@H](C)[C@@H]3C=CC(=O)[C@@]3(C)[C@@H](OC(C)=O)[C@H]12`?
HepG2 viability: 2.5µM*; TGFb SMAD3 inh: 0.71µM*; ATXN2 expr inh: 1.1µM*; KB-V1 MDR tox: 15µM*; KB-3-1 cytotox: inconclusive

What do the screens show for `CC12CC[C@H]3[C@@H](CCC4(O)C[C@H](O)CCC34/C=N/NC(=O)c3ccc(O)cc3)C1(O)CCC2C1=CC(=O)OC1` (stereo partly specified)?
HepG2 viability: 1%; TGFb SMAD3 inh: 14%; ATXN2 expr inh: 19%; KB-V1 MDR tox: inactive; S2 tox: inactive; KB-3-1 cytotox: inactive

What do the screens show for `CC(C)C[C@H](CN)CC(=O)O`?
ATXN2 expr inh: -4%

What do the screens show for `CCc1nc2ccc(C(=O)N3CCN(C(=O)c4ccco4)CC3)cn2c1N(C)Cc1ccc(OC)cc1`?
HepG2 viability: -3%; TGFb SMAD3 inh: inconclusive; ATXN2 expr inh: 8%; KB-V1 MDR tox: inactive; S2 tox: inactive; KB-3-1 cytotox: inactive

How did O=[N+]([O-])/C=C/c1c(Cl)cccc1Cl do in these assays?
HepG2 viability: 10µM*; TGFb SMAD3 inh: 2.8µM*; ATXN2 expr inh: inconclusive; KB-V1 MDR tox: inconclusive; KB-3-1 cytotox: inconclusive

What do the screens show for `CCN1C[C@@]2(COC)[C@H]3[C@@H](OC)[C@H]4C1[C@@]3([C@H](OC)C[C@@H]2O)[C@H]1C[C@@]2(O)[C@@H](OC(=O)c3ccccc3)[C@@H]1[C@@]4(OC(C)=O)[C@H](O)[C@@H]2OC`?
S2 tox: inactive

Results for CCOC(=O)c1c(C=O)c2ccccc2n1Cc1ccccc1F ?
HepG2 viability: -5%; TGFb SMAD3 inh: -16%; ATXN2 expr inh: -23%; KB-V1 MDR tox: inactive; S2 tox: inactive; KB-3-1 cytotox: inconclusive

Results for CCOC(=O)[C@]12Cc3ccccc3[C@H]1N(C(C)C)C(=O)c1cc(OC)ccc12 ?
ATXN2 expr inh: inconclusive; KB-V1 MDR tox: 4.1µM*; KB-3-1 cytotox: 3.7µM*

Results for CC(=O)Nc1ccc(S(=O)(=O)N(C)CCOCc2ccccc2)cc1 ?
HepG2 viability: 6%; TGFb SMAD3 inh: 2%; ATXN2 expr inh: -4%; KB-V1 MDR tox: inconclusive; S2 tox: inactive; KB-3-1 cytotox: inconclusive

What do the screens show for `COP(=O)(OC)[C@@H](O)C(Cl)(Cl)Cl`?
S2 tox: inactive

Results for Cc1ccc(Cn2cc(C=O)c(-c3ccc(C)cc3)n2)cc1 ?
HepG2 viability: -23%; TGFb SMAD3 inh: inconclusive; ATXN2 expr inh: 59%; KB-V1 MDR tox: 16µM*; S2 tox: inactive; KB-3-1 cytotox: inactive

How did CCOC(=O)C1(c2ccccc2)CCN(CCc2ccc(N)cc2)CC1 do in these assays?
ATXN2 expr inh: -4%; S2 tox: inactive

What do the screens show for `COc1ccc(OC)c(CNC(=O)CCS(=O)(=O)c2ccc3c(c2)oc(=O)n3C)c1`?
HepG2 viability: -1%; TGFb SMAD3 inh: inconclusive; ATXN2 expr inh: 4%; KB-V1 MDR tox: inactive; S2 tox: inactive; KB-3-1 cytotox: inactive

How did COc1cc(NC(=O)c2cc3cc4ccc(C)cc4nc3o2)cc(OC)c1OC do in these assays?
HepG2 viability: -16%; TGFb SMAD3 inh: -27%; ATXN2 expr inh: inconclusive; KB-V1 MDR tox: inactive; S2 tox: inconclusive; KB-3-1 cytotox: inactive

What do the screens show for `Cc1nc2cc(-c3cccc(F)c3)nn2c(C)c1CCC(=O)N1CCC2(CC1)OCCO2`?
HepG2 viability: -2%; TGFb SMAD3 inh: 1%; ATXN2 expr inh: inconclusive; KB-V1 MDR tox: inconclusive; S2 tox: inactive; KB-3-1 cytotox: inactive

How did C/C=C(\C)C(=O)N[C@@H](c1ccccc1)[C@@H](O)C(=O)O[C@H]1C[C@@]2(O)[C@@H](OC(=O)c3ccccc3)C3[C@](C)(C(=O)[C@H](O)C(=C1C)C2(C)C)[C@@H](O)C[C@H]1OC[C@@]31OC(C)=O (stereo partly specified) do in these assays?
HepG2 viability: 2%; TGFb SMAD3 inh: 4%; ATXN2 expr inh: -16%; KB-V1 MDR tox: inactive; S2 tox: inconclusive; KB-3-1 cytotox: inconclusive

Results for C[C@]12Cc3cn[nH]c3C[C@@H]1CC[C@@H]1[C@H]2CC[C@@]2(C)[C@H]1CC[C@]2(C)O ?
ATXN2 expr inh: -11%

How did CCOC(=O)[C@]12Cc3ccccc3[C@H]1N(CCC(=O)OC)C(=O)c1ccccc12 do in these assays?
ATXN2 expr inh: -14%; KB-V1 MDR tox: 5.2µM*; S2 tox: inconclusive; KB-3-1 cytotox: 5.2µM*

What do the screens show for `COc1cccc(NP(=O)(Oc2ccc(Cl)cc2)Oc2ccc(Cl)cc2)c1`?
HepG2 viability: -52%; TGFb SMAD3 inh: inconclusive; ATXN2 expr inh: -30%; KB-V1 MDR tox: 13µM*; S2 tox: inconclusive; KB-3-1 cytotox: inconclusive

How did Cc1c(N=Nc2c(O)[nH]c(=S)[nH]c2=O)c(=O)n(-c2ccccc2)n1C do in these assays?
HepG2 viability: -12%; TGFb SMAD3 inh: -3%; ATXN2 expr inh: -18%; KB-V1 MDR tox: inactive; S2 tox: inconclusive; KB-3-1 cytotox: inactive

Results for CCOc1ccccc1-n1c(O)c(C=Nc2ccc(N(CC)CC)cc2)c(=O)[nH]c1=O ?
HepG2 viability: 26%; TGFb SMAD3 inh: 6%; ATXN2 expr inh: -1%; KB-V1 MDR tox: inconclusive; S2 tox: inactive; KB-3-1 cytotox: 16µM*
